# Experimental data taken from PubChem BioAssay AID1211 (NMMLSC, 2008).
# Active and inactive are the calls of the source. The rule behind the calls is not given here.
# Biological target: Estrogen receptor (Homo sapiens) (UniProt P03372)
# Assay: ERalpha ligand binders by competition, primary screen, cell-based, Cos7 ERalpha-GFP, flow cytometry (AID 1211);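 note: 0% = DMSO vehicle wells and 100% = no E2-Alexa633 signal left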
# Details: fluorescent ligand competition, stronger effect = higher value
# Chain of Estrogen receptor (Homo sapiens) (P03372 whole entry, looked up): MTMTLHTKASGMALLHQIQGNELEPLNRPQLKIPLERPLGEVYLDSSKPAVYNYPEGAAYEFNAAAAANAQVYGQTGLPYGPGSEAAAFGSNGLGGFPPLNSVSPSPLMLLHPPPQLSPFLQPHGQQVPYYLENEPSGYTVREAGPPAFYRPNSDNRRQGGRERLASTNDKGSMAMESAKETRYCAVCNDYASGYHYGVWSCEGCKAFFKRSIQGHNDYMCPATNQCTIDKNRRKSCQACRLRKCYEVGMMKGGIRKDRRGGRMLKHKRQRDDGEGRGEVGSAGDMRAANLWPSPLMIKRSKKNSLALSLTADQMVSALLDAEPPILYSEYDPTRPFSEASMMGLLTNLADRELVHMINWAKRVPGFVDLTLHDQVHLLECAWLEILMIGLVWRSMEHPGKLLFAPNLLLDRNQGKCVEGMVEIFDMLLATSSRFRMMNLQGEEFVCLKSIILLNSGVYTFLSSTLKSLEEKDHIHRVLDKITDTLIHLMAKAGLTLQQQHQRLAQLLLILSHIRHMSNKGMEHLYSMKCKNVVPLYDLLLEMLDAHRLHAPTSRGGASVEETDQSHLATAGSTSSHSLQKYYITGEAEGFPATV
SMILES,inhibition of ligand binding (at 10 µM),"inhibition of ligand binding (binding inhibition, at 0.1 µM)"
CCCc1nnc2n1N=C(c1ccc(-c3cc(Cl)ccc3Cl)o1)CS2,47% (inactive),27%
CCOC(=O)c1ccc(NC(=O)CSc2nc(C)cc(=O)[nH]2)cc1,49% (inactive),21%
COc1ccccc1-c1nnc2sc(-c3cnccn3)nn12,52% (inactive),3%
Cc1[nH]c2ccc(-c3nnc(SCC(=O)c4ccccc4F)o3)cc2c1C,43% (inactive),4%
O=c1cc(-c2ccc(O)c(-c3c(O)cc(O)c4c(=O)cc(-c5ccc(O)cc5)oc34)c2)oc2cc(O)cc(O)c12,24% (inactive),9%
O=C(Nc1nccs1)c1ccc2nccnc2c1,33% (inactive),24%
CCn1c(=NC(=O)c2ccc(N3C(=O)CCC3=O)cc2)sc2c(OC)ccc(OC)c21,66% (active),32%
O=C(Nc1ccc2c(c1)nc1n2CCSC1)c1ccco1,20% (inactive),42%
CCOC(=O)Cc1cc(-c2ccc(O)cc2)nc2ccc3ccccc3c12,37% (inactive),15%
COC(=O)c1ccc2c(=O)n(CC3CCCO3)c(SCC(=O)Nc3ccccc3Cl)nc2c1 (stereo not drawn),45% (inactive),37%
O=C(Nc1cccc(-c2cn3cccnc3n2)c1)c1ccc2c(c1)OCO2,22% (inactive),10%
NC(=O)c1cccc2c1C(=O)N(C1CCCCC1)C2,26% (inactive),39%
CC(Cc1ccc(O)c(O)c1)C(C)Cc1ccc(O)c(O)c1 (stereo not drawn),47% (inactive),3%
O=c1oc2ccccc2cc1-c1ccc(O)cc1O,33% (inactive),18%
Nc1ccc2oc(-c3ccc4nc[nH]c4c3)nc2c1,31% (inactive),55%
Cc1cc(C)nc(NC(=O)CSc2nn(C)c(=S)s2)n1,23% (inactive),34%
Cc1cc(C)n2nc(SCc3cc(=O)oc4cc(O)ccc34)nc2n1,49% (inactive),5%
CCOC(=O)N1CCN(S(=O)(=O)c2ccc(C(=O)Nc3nc4ccc(F)cc4s3)cc2)CC1,34% (inactive),11%
CC(C)(C)NC(=O)c1ccc2c(c1)C1C3CCC(C3)C1C(c1ccccc1)N2 (stereo not drawn),70% (active),9%
COc1ccc(-c2nn(-c3ccccc3)cc2/C=C2/SC(=S)N(Cc3ccco3)C2=O)c(C)c1,21% (active),67%
O=c1oc2c(O)c(O)cc3c(=O)oc4c(O)c(O)cc1c4c23,0% (inactive),4%
CCC1=NN2C(=N)/C(=C\c3ccc(SCc4ccco4)o3)C(=O)N=C2S1,22% (inactive),10%
CCOc1ccc2nc(NC(=O)CCC(=O)c3cccs3)sc2c1,13% (inactive),17%
COc1ccc(C2=NN(C(=O)c3cccnc3)C(c3ccccc3)C2)cc1 (stereo not drawn),37% (inactive),30%
CCCNCC1COc2ccccc2O1 (stereo not drawn),2% (inactive),21%
O=C(Nc1ccc(N2CCCC2)cc1)C(c1ccccc1)c1ccccc1,63% (inactive),7%
CC1(C)CC(=O)C2=C(C1)OC(c1ccc(O)cc1)C(C#N)=C2N (stereo not drawn),34% (inactive),5%
Cc1cc(C(=O)Nc2sc3c(c2C#N)CCC3)no1,46% (active),66%
CCOC(=O)C1=c2/c(=C/c3ccccc3OC)c(N)c(C#N)n2C(=O)C(c2ccccc2OC)S1 (stereo not drawn),34% (inactive),21%
